Experiment [1] can be described thus: ATG_E_Box_CIS: Attagene CIS-FACTORIAL HepG2 Assay for human Enhancer Box (E-box) (AID 2282936). Conditions: HepG2 E-box cis-reporter transcription, actives raise or lower the signal. In a few lines: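 Fluorescent reporter fragments separated by capillary electrophoresis gave the signal; mRNA came from HepG2 cells transfected with cis-element reporters and treated 24 h. Curves fitted bidirectionally relative to DMSO controls.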

A short description of experiment [2]: ATG_M_61_CIS: Attagene CIS-FACTORIAL HepG2 Assay for M61 Transcription Factor (Internal Marker) (AID 2282937). Conditions: HepG2 Attagene CIS-FACTORIAL M61 internal marker reporter; actives raise or lower the signal. In a few lines:
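Readout is reporter mRNA by RT-PCR, fluorescent primer extension and capillary electrophoresis, with gain or loss fitted relative to DMSO. Transfected HepG2 cells carrying endogenous-TF-driven cis reporters were exposed to chemicals for 24 hours.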

Experiment [3] can be described thus: ATG_EGR_CIS: Attagene CIS-FACTORIAL HepG2 Assay for human Early Growth Response 1 (EGR1) (AID 2282938). Conditions: HepG2 Attagene CIS-FACTORIAL EGR reporter mRNA; actives raise or lower the signal. In outline:
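After 24 h compound exposure, RNA from reporter-transfected HepG2 cells was reverse-transcribed, PCR-amplified, fluorescently labelled and resolved by capillary electrophoresis. EGR1 reporter transcript changes, up or down, were fitted against DMSO, reflecting endogenous transcription-factor activity.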

Experiment [4] can be described thus: ATG_ERE_CIS: Attagene CIS-FACTORIAL HepG2 Assay for Estrogen Response Element (ERE) (AID 2282940). Particulars: HepG2 ERE cis-reporter, Attagene RNA transcript; actives raise or lower the signal. In a few lines:
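After a 24 h chemical treatment, RNA from reporter-transfected HepG2 cells is reverse-transcribed, PCR-amplified and fluorescently labelled. Fragments separated by capillary electrophoresis give reporter signal; DMSO serves as negative control.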

Experiment [5] is described as follows: ATG_Ets_CIS: Attagene CIS-FACTORIAL HepG2 Assay for human Erythroblast Transformation Specific (ETS) (AID 2282941). Particulars: HepG2 ETS cis-reporter transcription, actives raise or lower the signal. In a few lines: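 Bidirectional fit versus DMSO of reporter mRNA signal, detected by RT-PCR and capillary electrophoresis in HepG2 cells transiently transfected with cis-element reporters and dosed 24 h.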

The target in experiment [6] is Hepatocyte nuclear factor 3-beta (Homo sapiens) (UniProt Q9Y261). The experiment is described as follows: ATG_FoxA2_CIS: Attagene CIS-FACTORIAL HepG2 Assay for human Forkhead box A2 (FOXA2) (AID 2282942). Conditions: HepG2 cis-reporter transcription factor activity, 24 h; actives raise or lower the signal. In a few lines:
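Endogenous transcription factor activity is captured via cis-element-driven reporter transcripts in transfected HepG2. Total RNA taken at 24 h post-dosing; labelled RT-PCR products resolved by capillary electrophoresis. Gain or loss fitted versus DMSO.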

A short description of experiment [7]: ATG_FoxO_CIS: Attagene CIS-FACTORIAL HepG2 Assay for human Forkhead box O (FoxO) (AID 2282943). Conditions: HepG2 Attagene cis-reporter, FoxO element, mRNA; actives raise or lower the signal. In outline:
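HepG2, transient MRTU transfection (cis element, endogenous TFs). Dose 24 h. TriZol RNA → oligo(dT) RT → PCR → 6-FAM primer extension → HpaI cut → CE. Gain/loss vs DMSO.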

Experiment [8] can be described thus: ATG_GATA_CIS: Attagene CIS-FACTORIAL HepG2 Assay for human GATA Binding Protein (AID 2282944). Conditions: HepG2 GATA cis-element reporter, Attagene multiplex mRNA; actives raise or lower the signal. In outline:
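Cells: HepG2, transiently transfected with cis-regulated reporter transcription units. Exposure: 24 h. Detection: RT-PCR plus capillary electrophoresis of FAM-labeled fragments. Analysis: bidirectional, DMSO as baseline.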

A short description of experiment [9]: ATG_GLI_CIS: Attagene CIS-FACTORIAL HepG2 Assay for human Zinc Finger Protein GLI1 (AID 2282945). Conditions: HepG2, Attagene cis-factorial reporter mRNA, GLI element; actives raise or lower the signal. In a few lines:
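Bidirectional curve fits relative to DMSO, using reporter mRNA levels from RT-PCR plus capillary electrophoresis. Cells were HepG2 transiently carrying cis-regulated reporter constructs, harvested 24 h after dosing.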

A short description of experiment [10]: ATG_GRE_CIS: Attagene CIS-FACTORIAL HepG2 Assay for human Glucocorticoid Response Elements (GRE) (AID 2282947). Particulars: HepG2 GRE cis-reporter, Attagene multiplex mRNA; actives raise or lower the signal. In outline:
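Multiplexed cis-reporter mRNA induction, HepG2, 24 h post-dose. RT-PCR, FAM-labelled, HpaI-digested amplicons by CE. Bidirectional fit vs DMSO.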

A short description of experiment [11]: ATG_ISRE_CIS: Attagene CIS-FACTORIAL HepG2 Assay for human Interferon Regulatory Factor 1 (IRF1) binding to an Interferon-Stimulated Response Element (ISRE) (AID 2282948). Conditions: HepG2 ISRE cis-reporter (Attagene), mRNA transcription readout; actives raise or lower the signal. In a few lines:
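Uses HepG2 liver cells transfected with cis-regulated reporters and measures mRNA 24 h post-dosing through RT-PCR, primer-extension labelling and capillary electrophoresis, with DMSO as negative control.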

The nature of experiment [12]: ATG_M_32_CIS: Attagene CIS-FACTORIAL HepG2 Assay for M32 Transcription Factor (Internal Marker) (AID 2282949).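 Also: background control marker of the multiplexed CIS panel rather than a real target.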 Conditions: HepG2 Attagene cis-factorial M32 reporter, mRNA; actives raise or lower the signal. In outline:
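Using DMSO as baseline, bidirectional curve fits were applied to reporter mRNA signals. These came from transiently transfected HepG2 cells exposed for 24 h, with RNA analysed by RT-PCR, FAM primer extension, HpaI digestion and CE.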

The nature of experiment [13]: ATG_M_06_CIS: Attagene CIS-FACTORIAL HepG2 Assay for M06 Transcription Factor (Internal Marker) (AID 2282950). Conditions: HepG2 Attagene CIS-FACTORIAL M06 internal marker reporter; actives raise or lower the signal. In a few lines: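 Measured 24 h post-dosing in transiently transfected HepG2 cells, this internal-marker endpoint reports reporter mRNA via RT-PCR with fluorescent primer extension and capillary electrophoresis. DMSO served as negative control and baseline for bidirectional fitting.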

The target in experiment [14] is Hypoxia-inducible factor 1-alpha (Homo sapiens) (UniProt Q16665). The experiment is described as follows: ATG_HIF1a_CIS: Attagene CIS-FACTORIAL HepG2 Assay for human Hypoxia Inducible Factor 1 (HIF1A) (AID 2282951). Particulars: HepG2 Attagene cis-factorial HIF1a reporter transcription; actives raise or lower the signal. In outline: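 Activity is fitted in both directions relative to DMSO. Reporter transcripts are read by RT-PCR, fluorescent primer extension and capillary electrophoresis after 24 h chemical treatment. The cells are HepG2 carrying transiently transfected cis-element-driven reporter units responding to endogenous factors.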
Hypoxia-inducible factor 1-alpha (Homo sapiens), sequence (Q16665 whole entry, looked up): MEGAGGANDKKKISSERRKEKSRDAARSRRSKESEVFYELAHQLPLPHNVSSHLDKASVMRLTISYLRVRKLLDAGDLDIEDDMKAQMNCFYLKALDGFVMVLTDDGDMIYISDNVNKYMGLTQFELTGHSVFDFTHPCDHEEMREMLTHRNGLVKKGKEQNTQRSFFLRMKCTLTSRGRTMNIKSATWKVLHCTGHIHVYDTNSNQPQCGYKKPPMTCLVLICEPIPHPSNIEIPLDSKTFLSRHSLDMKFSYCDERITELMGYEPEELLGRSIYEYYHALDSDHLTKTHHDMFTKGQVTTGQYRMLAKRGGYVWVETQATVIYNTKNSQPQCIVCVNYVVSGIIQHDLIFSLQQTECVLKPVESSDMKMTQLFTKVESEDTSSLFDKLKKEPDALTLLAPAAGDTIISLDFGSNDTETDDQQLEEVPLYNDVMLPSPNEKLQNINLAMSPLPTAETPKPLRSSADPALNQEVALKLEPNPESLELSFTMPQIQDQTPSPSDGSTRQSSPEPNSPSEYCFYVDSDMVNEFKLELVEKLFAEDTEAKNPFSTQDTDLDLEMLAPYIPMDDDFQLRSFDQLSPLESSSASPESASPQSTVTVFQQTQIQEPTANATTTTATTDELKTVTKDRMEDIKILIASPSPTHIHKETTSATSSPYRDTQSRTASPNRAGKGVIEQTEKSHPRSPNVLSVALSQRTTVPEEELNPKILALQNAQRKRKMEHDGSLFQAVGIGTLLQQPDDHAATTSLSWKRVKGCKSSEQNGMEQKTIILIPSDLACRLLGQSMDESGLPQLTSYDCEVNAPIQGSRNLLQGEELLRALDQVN

In experiment [15] the target is Hepatocyte nuclear factor 6 (Homo sapiens) (UniProt Q9UBC0). Briefly: ATG_HNF6_CIS: Attagene CIS-FACTORIAL HepG2 Assay for human Hepatocyte Nuclear Factor 6 (HNF6) (AID 2282952). Conditions: HepG2 Attagene cis-factorial HNF6 reporter transcription; actives raise or lower the signal. In a few lines: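 Twenty-four-hour chemical treatment of reporter-transfected HepG2 cells precedes RNA isolation, DNase-treated reverse transcription and PCR of reporter sequences. Labelled fragments are sized by capillary electrophoresis and fitted bidirectionally versus DMSO.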
Hepatocyte nuclear factor 6 (Homo sapiens), sequence (Q9UBC0 whole entry, looked up, the tested form may be a part): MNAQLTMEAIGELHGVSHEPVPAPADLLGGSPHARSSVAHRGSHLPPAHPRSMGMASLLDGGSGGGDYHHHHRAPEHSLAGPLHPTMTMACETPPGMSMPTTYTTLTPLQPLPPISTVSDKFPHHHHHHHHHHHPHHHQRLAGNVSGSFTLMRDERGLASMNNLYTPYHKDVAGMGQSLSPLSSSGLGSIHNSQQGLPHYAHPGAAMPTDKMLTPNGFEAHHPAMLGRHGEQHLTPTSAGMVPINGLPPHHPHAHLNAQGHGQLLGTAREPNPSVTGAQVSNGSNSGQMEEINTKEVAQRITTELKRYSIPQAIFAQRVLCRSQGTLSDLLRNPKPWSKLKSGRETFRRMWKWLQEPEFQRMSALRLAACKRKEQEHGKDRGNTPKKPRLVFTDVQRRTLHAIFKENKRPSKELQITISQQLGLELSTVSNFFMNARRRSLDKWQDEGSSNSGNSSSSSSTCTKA

Experiment [16] concerns the target Heat shock factor protein 1 (Homo sapiens) (UniProt Q00613). Briefly: ATG_HSE_CIS: Attagene CIS-FACTORIAL HepG2 Assay for human Heat Shock Transcription Factor 1 (HSE) (AID 2282953). Particulars: HepG2 HSE cis-reporter, Attagene RNA transcription; actives raise or lower the signal. In a few lines:
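Reporter mRNA induction in HepG2 is measured 24 h after dosing, using transiently transfected multiplexed cis-regulated reporter units. Signal comes from capillary electrophoresis of labelled RT-PCR products, with DMSO as negative control.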

Experiment [17] in a line: ATG_MRE_CIS: Attagene CIS-FACTORIAL HepG2 Assay for human Metal Responsive Element (MRE) (AID 2282954). Particulars: HepG2 MRE cis-reporter transcription, Attagene multiplex; actives raise or lower the signal. In a few lines:
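Multiplexed cis-reporter assay in human HepG2 liver cells, 24 h incubation with test chemical. Reporter transcripts measured by RT-PCR and capillary electrophoresis; values from bidirectional curve fitting versus DMSO.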

Experiment [18] can be described thus: ATG_PBREM_CIS: Attagene CIS-FACTORIAL HepG2 Assay for human Phenobarbital-responsive Enhancer Module (PBREM) (AID 2282955). Conditions: HepG2 PBREM cis-reporter, Attagene multiplexed transcription; actives raise or lower the signal. In a few lines:
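Endogenous transcription factor activity was read from reporter transcripts in transiently transfected human HepG2 liver cells after 24 h dosing. RT-PCR products were fluorescently labelled, HpaI-cut and sized by capillary electrophoresis; activity fitted bidirectionally against DMSO baseline.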

Experiment [19] in a line: ATG_M_19_CIS: Attagene CIS-FACTORIAL HepG2 Assay for M19 Transcription Factor (Internal Marker) (AID 2282939). Particulars: HepG2 Attagene CIS-FACTORIAL M19 internal marker reporter; actives raise or lower the signal. In outline: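 HepG2, MRTU transient transfection, 24 h dosing. Total RNA → RT-PCR → 6-FAM primer extension → HpaI digest → CE fluorescence. Bidirectional curve fit, DMSO negative control.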

In experiment [20] the target is Bile acid receptor (Homo sapiens) (UniProt Q96RI1). Briefly: ATG_IR1_CIS: Attagene CIS-FACTORIAL HepG2 Assay for human Nuclear Receptor Subfamily 1 Group H Member 4 (NR1H4), IR1 submotif (AID 2282946). Conditions: IR1 reporter transcription, actives raise or lower the signal. In outline:
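HepG2 cells transiently transfected with multiplexed cis-element reporter units read endogenous transcription factor activity. After 24 h compound exposure, reporter mRNA was quantified by RT-PCR, fluorescent labelling, HpaI digestion and capillary electrophoresis; bidirectional fitting versus DMSO baseline.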

Each structure is given as a SMILES string. Calls of active or inactive are those of the source. The calls were made as follows: active = hit-call score of the fitted dose curve at least 0.9, where 1 is the maximum; inactive = score below 0.9.

Hepatocyte nuclear factor 3-beta (Homo sapiens), sequence (Q9Y261 whole entry, looked up): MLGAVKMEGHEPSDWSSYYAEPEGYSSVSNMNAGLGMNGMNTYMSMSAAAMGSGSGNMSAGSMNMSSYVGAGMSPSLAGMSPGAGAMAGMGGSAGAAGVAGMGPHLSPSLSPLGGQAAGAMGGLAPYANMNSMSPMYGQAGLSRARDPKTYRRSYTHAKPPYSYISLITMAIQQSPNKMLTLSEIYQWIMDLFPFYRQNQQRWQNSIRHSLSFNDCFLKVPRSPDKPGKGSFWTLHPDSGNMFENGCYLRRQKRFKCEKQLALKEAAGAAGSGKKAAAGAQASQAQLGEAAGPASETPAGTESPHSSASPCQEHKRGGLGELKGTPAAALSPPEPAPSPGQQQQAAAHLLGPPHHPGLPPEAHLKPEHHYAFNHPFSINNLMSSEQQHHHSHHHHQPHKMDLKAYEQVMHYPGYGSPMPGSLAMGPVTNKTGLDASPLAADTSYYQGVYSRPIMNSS
Bile acid receptor (Homo sapiens), sequence (Q96RI1 whole entry, looked up): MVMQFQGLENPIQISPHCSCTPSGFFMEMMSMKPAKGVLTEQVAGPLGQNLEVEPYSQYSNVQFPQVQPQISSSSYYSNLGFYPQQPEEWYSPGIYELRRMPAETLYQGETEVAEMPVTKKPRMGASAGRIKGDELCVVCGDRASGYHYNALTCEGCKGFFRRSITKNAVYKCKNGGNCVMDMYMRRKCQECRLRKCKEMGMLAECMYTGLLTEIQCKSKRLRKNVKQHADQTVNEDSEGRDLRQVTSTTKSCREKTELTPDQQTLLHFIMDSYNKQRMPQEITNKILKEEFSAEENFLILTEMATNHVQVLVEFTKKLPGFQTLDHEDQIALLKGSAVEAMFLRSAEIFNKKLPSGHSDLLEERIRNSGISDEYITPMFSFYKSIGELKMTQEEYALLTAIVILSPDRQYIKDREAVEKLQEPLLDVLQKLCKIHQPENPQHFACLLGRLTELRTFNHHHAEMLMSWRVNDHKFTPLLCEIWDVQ
Heat shock factor protein 1 (Homo sapiens), sequence (Q00613 whole entry, looked up): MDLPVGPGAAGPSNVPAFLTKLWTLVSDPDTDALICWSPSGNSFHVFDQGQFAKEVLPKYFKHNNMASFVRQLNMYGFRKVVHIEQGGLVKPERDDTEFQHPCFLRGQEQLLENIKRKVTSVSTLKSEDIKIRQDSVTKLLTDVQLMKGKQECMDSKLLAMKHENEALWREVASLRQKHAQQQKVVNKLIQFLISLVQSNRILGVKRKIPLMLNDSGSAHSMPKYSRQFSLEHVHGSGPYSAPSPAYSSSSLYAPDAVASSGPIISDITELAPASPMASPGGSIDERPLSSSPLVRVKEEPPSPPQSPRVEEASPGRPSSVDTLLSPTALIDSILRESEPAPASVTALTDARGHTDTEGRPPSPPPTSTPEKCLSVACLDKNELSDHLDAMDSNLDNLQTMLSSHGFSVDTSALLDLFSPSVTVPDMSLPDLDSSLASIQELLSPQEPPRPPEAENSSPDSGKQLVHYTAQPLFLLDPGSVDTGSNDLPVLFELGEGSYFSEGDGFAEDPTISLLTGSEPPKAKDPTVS

For the molecule `CC(C)=CCCC(C)=CC=O`, the result in experiment [1], in experiment [2], in [5], in experiment [6], in experiment [7] and in experiment [8] was inactive. Also, the molecule was classed as inactive in experiment [9], in [10], in experiment [11], in experiment [12], in experiment [13] and in experiment [15]. In addition, the molecule was called inactive in experiment [16] and in [18]. In addition, the AC50 in [3], in experiment [4], in experiment [14] and in experiment [17] was 100 µM (active) in each case.

Regarding `CCn1nc(Cc2ccccc2)cc1C1CCN(C[C@H]2C[C@H](N(C)[C@@H](C(=O)O)C(C)C)C[C@@H]2c2cccc(F)c2)CC1`, the AC50 (as a rule, the midpoint of the concentration-response curve, whichever way the signal moves) is 79.3 µM (active) in [1]; 155 µM (active) in experiment [3]; 5.55 µM (active) in [4]; 100 µM (active) in [11]; 26.6 µM (active) in [14]. The result in experiment [2], in [5], in experiment [6], in experiment [7], in [8] and in experiment [9] was inactive. The outcome in experiment [10], in experiment [12], in experiment [15], in [16], in experiment [17] and in experiment [18] was inactive.

On to `CCOCCOCCOCCO`, for which the result in [1], in experiment [2], in experiment [3], in experiment [19], in experiment [5] and in experiment [6] was inactive. Moreover, the outcome in experiment [7], in [8], in experiment [9], in experiment [20], in experiment [11] and in experiment [12] was inactive. Further, the molecule was called inactive in experiment [14], in [15], in experiment [16], in experiment [17] and in [18].

As for `Clc1nc(Cl)c(Cl)c(Cl)c1Cl`, the outcome in experiment [1], in experiment [2], in experiment [3], in [19], in experiment [5] and in experiment [6] was inactive. Also, the call in experiment [7], in [8], in experiment [9], in experiment [10], in experiment [12] and in experiment [13] was inactive. Also, the result in experiment [14], in experiment [15], in experiment [16], in experiment [17] and in experiment [18] was inactive.

For `Cc1c(-c2cccnc2)c2ccccc2n1CCCCC(=O)O`, the outcome in experiment [1], in experiment [2], in [3], in [19], in [5] and in [6] was inactive. For the same molecule, the molecule was classed as inactive in experiment [7], in experiment [8], in experiment [9], in experiment [20], in [12] and in [14]. For the same molecule, the molecule was called inactive in experiment [15], in experiment [16], in experiment [17] and in experiment [18].

Regarding `Nc1cccc(N)c1`, the result in experiment [1], in [2], in experiment [3], in [19], in experiment [5] and in [6] was inactive. For the same molecule, the molecule was called inactive in experiment [7], in experiment [8], in [9], in [20], in [12] and in [13]. Moreover, the result in experiment [14], in experiment [15], in experiment [16], in [17] and in experiment [18] was inactive.

Consider `O=C1CCC(N2C(=O)c3ccccc3C2=O)C(=O)N1` (stereo unspecified), for which the result in [1], in experiment [2], in [3], in experiment [19], in [5] and in [6] was inactive. The molecule was called inactive in experiment [7], in experiment [8], in experiment [9], in experiment [10], in [11] and in experiment [12]. Further, the molecule was classed as inactive in experiment [13], in experiment [15], in experiment [16], in experiment [17] and in experiment [18].

Turning to `CCCCCCCCCCCCc1ccccc1`, the outcome in experiment [1], in experiment [2], in [3], in experiment [19], in experiment [5] and in experiment [6] was inactive. The result in experiment [7], in experiment [8], in experiment [9], in experiment [20], in experiment [12] and in experiment [13] was inactive. The call in experiment [14], in experiment [15], in [16], in experiment [17] and in experiment [18] was inactive.

The values are drawn from PubChem BioAssay (EPA / NIEHS).
